Rows were chosen to be rich in hits. Some 17% of all compounds tested hit in one or more screens of this group.
HT1080 IDH1KD tx = qHTS for induction of synthetic lethality in tumor cells producing 2HG: qHTS for the HT-1080-IDH1KD cell line; HT-1080 IDH1 knockdown viability, ATP luminescence, 48 h; 2% of 360,000 active; Potency, µM (top dose mostly 46.1 µM), for inactives: top-dose activity, negative = toxicity, most hits filed as cytotoxic;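 note: 0% = DMSO wells and -100% = cell-free medium wells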
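IDH1KD HT-1080 cells, 750/well, RPMI + 5% FBS; compound pinned after 2 h settling; 48 h, 37 °C; CellTiter-Glo luminescence; % activity normalised to DMSO and no-cell wells; curves fitted, classed by r2 and efficacy.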
HT1080-NT tox = qHTS for induction of synthetic lethality in tumor cells producing 2HG: qHTS for the HT-1080-NT fibrosarcoma cell line. HT-1080-NT fibrosarcoma viability, CellTiter-Glo ATP luminescence, 48 h. Potency, µM (doses to about 46.1 µM), without a hit: top-dose activity, negative = less viability, actives largely listed as cytotoxic. 1.6% of 360,000 active;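 note: NT is the 2HG producing partner of a matched IDH1 knockdown line; 0% = DMSO-treated cells and -100% = media-only wells without cells; nearly all actives have a fitted effect of over 55% in size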
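Fibrosarcoma NT cells, 750 per well in 5% FBS RPMI, were exposed to compound for 48 hours. Viability: CellTiter-Glo luminescence.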
TDP1 cell CPT = qHTS for Inhibitors of human tyrosyl-DNA phosphodiesterase 1 (TDP1): qHTS in cells in presence of CPT | chicken DT40 Tdp1-/-;hTDP1 cells + 20 nM CPT, ATP luminescence, 48 h | Potency, µM (highest dose often 46.2 µM), for inactives: top-dose activity change, negative = growth inhibition, usual class: inhibitors | 12% of 420,000 active; note: % is set by controls: 0 for no effect and ±100 for the full control effect; nearly all actives have a fitted effect of over 55% in size
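Chicken DT40 Tdp1-/- cells complemented with human TDP1, 400 cells/well, exposed to compounds plus 20 nM camptothecin for at least 48 h at 37 C; viability read as ATP content by CellTiter-Glo luminescence.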
DT40 TDP1 no CPT = qHTS for Inhibitors of human tyrosyl-DNA phosphodiesterase 1 (TDP1): qHTS in cells in absence of CPT | DT40 Tdp1-/- hTDP1 cells, no CPT, ATP luminescence, 48 h | Potency, µM (highest dose often 46.2 µM), for inactives: at the top dose activity change, negative = growth inhibition, hits mostly inhibitors | 15% of 420,000 active | AID 686978, 2013; note: % is set by controls: 0 for no effect and ±100 for the full control effect; nearly all actives have a fitted effect of over 55% in size
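Seeded 400 DT40-hTDP1 cells/well (vehicle DMSO, no 20 nM CPT); pinned compounds; ≥48 hr at 37 °C; CellTiter-Glo luminescence as viability measure.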
HepG2 viability = qHTS for Inhibitors of TGF-b: Cytotox Counterscreen; HepG2 CAGA-GFP viability, ATP luminescence, 18 h; Potency, µM (top dose mostly 46.1 µM), for inactives: at the highest dose activity change, negative = cytotoxicity, usual class: cytotoxic; 0.76% of 410,000 active
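CellTiter-Glo luminescence gave cytotoxicity after 18 hours at 37 degrees C. The cells were HepG2 CAGA-GFP in 1% FBS DMEM, stimulated with 500 pg/mL TGF-beta after compound addition. %Activity was normalised to no-cell wells (complete cell-killing) and DMSO (no toxicity), and curves were fitted and classified.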
TGFb inhibitor = qHTS for Inhibitors of TGF-b; 1.2% of 410,000 active; HepG2 CAGA-GFP TGF-b/SMAD3 reporter, GFP fluorescence, 18 h; TGF-beta stimulated, 500 pg/mL final; AID 588855, 2011; Potency, µM (doses to about 46.1 µM), inactives show at the highest dose activity, negative = inhibition, most hits filed as inhibitors; note: % is set by controls: 0 for no effect and ±100 for the full control effect; nearly all actives have a fitted effect of over 65% in size
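Inhibition was scored as loss of TGF-beta-induced (500 pg/mL final, 18 hours, 37 degrees C) GFP in HEPG2 cells carrying a CAGA-GFP reporter, in DMEM with 1% FBS. Well GFP was summed per cell; Activity was normalised to unstimulated and stimulated DMSO wells, then concentration-response fitting.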
Numbers without * were called inactive; ? = inconclusive; · = no result shown; [ ] = dose if it differs, or a comment. Calls come from the whole dose curve; as a rule, active = well fitted curve in the direction sought with a large enough effect; inconclusive = small, poorly fitted or top-dose-only effect, or another doubt; inactive = no such curve, though single readings can be large; an effect the other way counts as inactive or inconclusive. Potency is the fitted concentration of half-maximal effect.

SMILES	HT1080 IDH1KD tx	HT1080-NT tox	TDP1 cell CPT	DT40 TDP1 no CPT	HepG2 viability	TGFb inhibitor
Cc1ccc(NC(=O)C(c2ccc(Cl)cc2Cl)N2CCCC2)cc1 (centres undefined)	-16.0%	-15.2%	23.1µM*	14.6µM*	-1.9%	0.1%
CCCCN(C)CC(O)Cn1cc(/C=C/C(=O)c2ccc(C)cc2)c2ccccc21 (centres undefined)	?	?	7.31µM*	9.2µM*	12.6µM*	17.8µM*
C[C@H]1CN([C@@H](C)CO)C(=O)Cc2cc(NS(=O)(=O)c3ccc(Cl)cc3)ccc2O[C@@H]1CN(C)C(=O)Nc1cccc2ccccc12	0.3%	-0.3%	-22.5%	?	-0.9%	-23.6%
CC1CN(CC(O)COc2ccc(C#N)cc2)CCN1CC(O)COc1ccc(C#N)cc1 (centres undefined)	0.2%	5.7%	20.6µM*	23.1µM*	4.9%	1.3%
O=C1NN=C2CCCCCCCCCCC12 (centres undefined)	-1.1%	3.8%	-22.9%	-28.3%	0.9%	1.1%
Cc1sc(N/N=C/c2ccco2)nc1-c1ccccc1	-27.7%	-16.0%	?	23.1µM*	-27.0%	?
C=C(C)CSc1nc2sc3c(c2c(=O)n1-c1ccc(C)cc1)CCN(C)C3	-1.3%	10.7%	18.4µM*	11.6µM*	-29.5%	-22.8%
COc1ccc(-c2nc(CSCC(=O)N3CCN(c4ccc(OC)cc4)CC3)c(C)o2)cc1	·	·	?	10.3µM*	-13.7%	?
COc1ccccc1-c1cc(C(F)(F)F)nc(S(=O)(=O)CCCC(=O)Nc2ccccc2F)n1	·	·	2.59µM*	2.59µM*	11.2µM*	3.55µM*
O=C(CC[C@H]1O[C@@H](n2ccc(=O)[nH]c2=O)[C@H](O)[C@@H]1O)N[C@@H](Cc1ccccc1)C(=O)NCc1ccccc1	2.7%	1.0%	-6.1%	0.0%	-7.6%	8.5%
O=C(O)c1ccc(-n2ncc(Cl)c(Cl)c2=O)cc1	18.4µM*	5.8µM*	6.51µM*	5.8µM*	-1.9%	-3.3%
Cc1cccc(N=C2CCCC2C(=O)Nc2cccc(C)c2C)c1C (centres undefined)	7.4%	9.8%	-26.8%	-9.0%	6.8%	-1.7%
CCCCCCCCCCCCCCCC(=O)OC[C@@H](COP(=O)([O-])OCC[N+](C)(C)C)OC(=O)CCCCCCCCCCCCCCC	·	·	-16.6%	-5.8%	·	·
COc1ccc(C(=O)N2CCC(C(=O)Nc3ccc(Cl)cc3)CC2)cc1	·	·	5.8µM*	?	-27.9%	-16.9%
COc1ccccc1NC(=O)C1=C(C)Nc2c(C(=O)Nc3ccc(F)cc3)cnn2C1c1ccc(Cl)cc1 (centres undefined)	·	·	13µM*	?	-7.7%	-11.0%
COc1cc(C(=S)N2CCOCC2)ccc1OC(=O)c1cccc(C)c1	2.7%	-0.9%	?	?	10.5%	-5.0%
COCC(C)NC(=O)c1cc2cccc([N+](=O)[O-])c2[nH]1 (centres undefined)	-23.3%	-13.6%	17.9%	-1.7%	-17.2%	-12.7%
CCOc1ccc(-c2nnn(CC(=O)c3ccc4c(c3)OCCO4)n2)cc1OCC	?	0.9%	?	18.4µM*	-30.0%	?
COc1ccc(NS(=O)(=O)c2ccc(C(=O)N3CCN(Cc4ccccc4)CC3)cc2)cc1	-11.3%	-11.7%	11.6µM*	?	0.0%	2.0%
COc1cccc(CNC(=O)C2CCN(Cc3cc4ccccc4n3Cc3ccc(C)cc3)CC2)c1	·	·	?	20.6µM*	-5.7%	-24.7%
COc1ccc2c(c1)-c1nc(-n3ncc(C(=O)NC[C@@H]4CCCN5CCCC[C@H]45)c3C)ncc1CC2	·	·	?	9.2µM*	·	·

Source: PubChem (National Center for Advancing Translational Sciences (NCATS))
